Assay [1] can be described thus: qHTS assay to identify small molecule antagonists of the thyroid receptor (TR) signaling pathway - cell viability counter screen (AID 743064). Note: nearly all actives have a fitted effect of over 50% in size. Note: potency is the fitted concentration of half-maximal effect. The essentials: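 GH3.TRE-Luc cells, 4 h pre-plating; cpd + T3 1 nM final; 37 °C 23.5 h; CellTiter-Fluor 30 min; fluorescence read.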
A short description of assay [2]: qHTS assay to identify small molecule antagonists of the thyroid receptor (TR) signaling pathway (AID 743065). Note: nearly all actives have a fitted effect of over 55% in size. Note: potency is the fitted concentration of half-maximal effect. The essentials:
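GH3.TRE-Luc rat pituitary cells carrying two TR response elements driving luciferase were plated for 4 h, given compound plus 1 nM T3 (final), and incubated 23.5 h at 37 C. ONE-Glo luminescence measured reporter inhibition; CellTiter-Fluor fluorescence tracked cytotoxicity.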
Background: In qHTS, concentration-response curves come from the screen itself.

Assay [3] relates to thyroid hormone receptor (rat, GH3 cells). Put plainly: qHTS assay to identify small molecule agonists of the thyroid receptor (TR) signaling pathway (AID 743066; calls by dose curve).
Assay [4] is described as follows: qHTS assay to identify small molecule antagonists of the estrogen receptor alpha (ER-alpha) signaling pathway - cell viability counter screen (AID 743074; calls by dose curve;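 note: HEK293 cells carrying ER-alpha-UAS-bla reporter stimulated with 17beta-estradiol; nearly all actives have a fitted effect of over 45% in size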).
In assay [5] the target is Estrogen receptor (Homo sapiens) (UniProt P03372). Put plainly: qHTS assay to identify small molecule agonists of the estrogen receptor alpha (ER-alpha) signaling pathway (AID 743075; calls by dose curve;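 note: HEK293 GripTite cells with ER-alpha and UAS-driven beta-lactamase reporter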).
Estrogen receptor (Homo sapiens), sequence (P03372 whole entry, looked up): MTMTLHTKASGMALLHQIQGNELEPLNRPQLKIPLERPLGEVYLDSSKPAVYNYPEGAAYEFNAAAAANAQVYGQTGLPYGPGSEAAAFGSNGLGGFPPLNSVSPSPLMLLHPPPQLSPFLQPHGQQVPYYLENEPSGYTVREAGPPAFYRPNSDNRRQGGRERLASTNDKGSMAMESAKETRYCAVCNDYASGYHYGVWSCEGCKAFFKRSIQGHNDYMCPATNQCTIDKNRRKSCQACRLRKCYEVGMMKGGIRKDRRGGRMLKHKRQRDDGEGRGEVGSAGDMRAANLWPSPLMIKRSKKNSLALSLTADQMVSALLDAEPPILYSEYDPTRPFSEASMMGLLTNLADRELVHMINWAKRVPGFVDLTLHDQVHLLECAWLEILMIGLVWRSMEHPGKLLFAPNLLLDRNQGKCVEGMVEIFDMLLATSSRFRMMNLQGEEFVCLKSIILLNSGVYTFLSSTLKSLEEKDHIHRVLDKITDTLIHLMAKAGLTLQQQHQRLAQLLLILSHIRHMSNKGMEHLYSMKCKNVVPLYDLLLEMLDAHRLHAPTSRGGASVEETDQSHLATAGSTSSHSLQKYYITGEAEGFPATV
Assay [6] has the same target. Put plainly: qHTS assay to identify small molecule agonists of the estrogen receptor alpha (ER-alpha) signaling pathway using the BG1 cell line (AID 743079). Note: nearly all actives have a fitted effect of over 20% in size. The note with it: BG1Luc4E2 cells, ERE-luciferase agonist, 22 h; activation: at 70.3 µM (top of the series).
Assay [7] is described as follows: qHTS assay to identify small molecule antagonists of the estrogen receptor alpha (ER-alpha) signaling pathway using the BG1 cell line (AID 743080; calls by dose curve;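 note: BG1 cells stimulated with 17beta-estradiol alongside compound; nearly all actives have a fitted effect of over 25% in size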). An outline of the steps: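 Readout is ONE-Glo luminescence, taken 30 min at room temperature after reagent addition, preceded by a CellTiter-Fluor viability read; BG1-Luc-4E2 cells had received compound and 17beta-estradiol for 21.5 h at 37 C.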

Assay [8] can be described thus: qHTS assay to identify small molecule antagonists of the estrogen receptor alpha (ER-alpha) signaling pathway using the BG1 cell line - cell viability counter screen (AID 743081).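 Note: compound given together with 17beta-estradiol as the ER stimulus; nearly all actives have a fitted effect of over 45% in size.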
The target in another assay is Aromatase (Homo sapiens) (UniProt P11511). Put plainly: qHTS assay to identify aromatase inhibitors (AID 743083). Note: nearly all actives have a fitted effect of over 55% in size.
Aromatase (Homo sapiens), sequence (P11511 whole entry, looked up): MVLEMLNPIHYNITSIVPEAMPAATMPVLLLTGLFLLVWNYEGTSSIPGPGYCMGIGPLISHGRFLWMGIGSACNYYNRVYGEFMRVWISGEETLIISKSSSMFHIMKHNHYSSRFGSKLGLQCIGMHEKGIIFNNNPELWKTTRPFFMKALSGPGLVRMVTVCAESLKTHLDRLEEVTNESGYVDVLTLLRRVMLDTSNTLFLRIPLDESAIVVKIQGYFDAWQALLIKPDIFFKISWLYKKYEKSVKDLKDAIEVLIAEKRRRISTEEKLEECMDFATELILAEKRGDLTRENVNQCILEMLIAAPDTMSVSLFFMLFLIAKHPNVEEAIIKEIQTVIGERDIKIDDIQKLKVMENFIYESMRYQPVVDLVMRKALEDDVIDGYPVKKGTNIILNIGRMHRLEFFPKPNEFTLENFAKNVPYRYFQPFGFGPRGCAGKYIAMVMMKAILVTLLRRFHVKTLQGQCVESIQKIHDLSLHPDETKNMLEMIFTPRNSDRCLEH
Assay [9] can be described thus: qHTS assay to identify aromatase inhibitors - cell viability counter screen (AID 743084).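 Note: cells stimulated with testosterone during compound exposure; nearly all actives have a fitted effect of over 55% in size.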
Assay [10] has as its target Aryl hydrocarbon receptor (Homo sapiens) (UniProt P35869). Put plainly: qHTS assay to identify small molecule that activate the aryl hydrocarbon receptor (AhR) signaling pathway (AID 743085).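 Note: HG2L7.5c1 human HepG2 liver cells with stably integrated DRE-driven firefly reporter; nearly all actives have a fitted effect of over 15% in size.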 The essentials:
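Luminescence read-out: ONE-Glo reagent, 30 min at room temperature, in HG2L7.5c1 HepG2 reporter cells treated 24 h at 37C. Viability was measured beforehand by CellTiter-Fluor fluorescence after 30 min at 37C.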

Assay [11] can be described thus: qHTS assay to identify small molecule that activate the aryl hydrocarbon receptor (AhR) signaling pathway - cell viability counter screen (AID 743086).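 Note: HepG2 liver cells carrying the AhR DRE luciferase reporter; nearly all actives have a fitted effect of over 45% in size.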 An outline of the steps: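 HepG2-AhR-luc (HG2L7.5c1) cells, 4000/well, were preincubated 5 h at 37C, exposed to compound in qHTS format for 24 hr at 37C, then given CellTiter-Fluor for 30 min; viability was read as fluorescence in the reporter wells.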

In assay [12] the target is Peroxisome proliferator-activated receptor gamma (Homo sapiens) (UniProt P37231). Put plainly: qHTS assay to identify small molecule agonists of the peroxisome proliferator-activated receptor gamma (PPARg) signaling pathway (AID 743094; active = well fitted activation curve with a large enough effect in the signal ratio in the repeat runs, not every such curve was filed as active; the % refers to the signal ratio). The essentials:
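Reporter activation was scored by fluorescence of cleaved LiveBLAzer B/G substrate (1 h, room temperature) in PPARg-bla HEK293H cells previously treated 17 h at 37C with DMSO-dissolved compounds.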

Assay [13] has the same target. Put plainly: qHTS assay to identify small molecule antagonists of the peroxisome proliferator-activated receptor gamma (PPARg) signaling pathway (AID 743191; calls by dose curve; note: nearly all actives have a fitted effect of over 30% in size). An outline of the steps:
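GeneBLAzer PPARg UAS-bla HEK293H cells carrying a UAS-driven beta-lactamase reporter were plated at 3000 cells/well, preincubated 5 h at 37C, then given compound for 17 h at 37C; LiveBLAzer B/G FRET substrate was read after 1 h at room temperature.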

The nature of assay [14]: qHTS assay to identify small molecule antagonists of the peroxisome proliferator-activated receptor gamma (PPARg) signaling pathway - cell viability counter screen (AID 743194). Note: nearly all actives have a fitted effect of over 55% in size. Note: potency is the fitted concentration of half-maximal effect. An outline of the steps: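 PPARg-UAS-bla HEK293H cells were plated, rested 5 h at 37 C, then treated with compounds plus rosiglitazone (50 nM final) for 17 h at 37 C; viability was then read by CellTiter-Glo luminescence after 30 min at room temperature.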

Assay [15] is described as follows: qHTS assay for small molecule agonists of the antioxidant response element (ARE) signaling pathway (AID 743202; active = well fitted activation curve with a large enough effect in the signal ratio in the repeat runs, not every such curve was filed as active; the % refers to the signal ratio). The essentials:
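Following a 16 h, 37 C exposure of reporter HepG2 cells (ARE-driven beta-lactamase, 2,000 cells/well) to compounds, FRET substrate was applied for 2 h at room temperature and fluorescence intensity recorded.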

A short description of assay [16]: qHTS assay for small molecule agonists of the antioxidant response element (ARE) signaling pathway - cell viability counter screen (AID 743203; calls by dose curve; note: nearly all actives have a fitted effect of over 55% in size). The essentials:
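Viability counter screen: stably transfected ARE-bla HepG2 line, 16 hrs compound exposure at 37C/5% CO2, ATP-based CellTiter-Glo luminescence measured in the reporter wells.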

A short description of assay [17]: qHTS assay for small molecule activators of the heat shock response signaling pathway - cell viability counter screen (AID 743209). Note: nearly all actives have a fitted effect of over 50% in size. An outline of the steps: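 Viability of HSE-bla HeLa cells is measured with CellTiter-Glo in the wells already used for the reporter read. Compound exposure lasts 5 h at 37 C, and luminescence is read after 30 min at room temperature.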

Assay [18] concerns the target Estrogen receptor (Homo sapiens) (UniProt P03372). Put plainly: qHTS assay to identify small molecule antagonists of the estrogen receptor alpha (ER-alpha) signaling pathway (AID 743069; active = well fitted curve in the direction sought with a large enough effect in the signal ratio in the repeat runs, not every such curve was filed as active; the % refers to the signal ratio; note: potency is the fitted concentration of half-maximal effect). An outline of the steps: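 A 17beta-estradiol challenge was applied right after compound transfer to ER-alpha-UAS-bla HEK293 cells previously kept in charcoal-stripped serum. Plates stood 18 hr at 37C and 5% CO2; fluorescence was read following 2 hr FRET substrate loading at room temperature.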

Assay [19] in a line: qHTS assay for small molecule activators of the heat shock response signaling pathway (AID 743210; active = well fitted activation curve with a large enough effect in the signal ratio in the repeat runs, with a control signal flat, not every such curve was filed as active; the % refers to the signal ratio). An outline of the steps: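 Heat shock element–beta-lactamase HeLa reporter cells; qHTS with compounds for 5 h at 37 C; detection by FRET substrate fluorescence after 2.5 h at RT.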

The results in this text go back to PubChem BioAssay (Tox21).

Inconclusive results are not listed. Active and inactive are the calls of the source. Unless noted, calls come from the whole dose curve; as a rule, active = well fitted curve in the direction sought with a large enough effect in the repeat runs; inconclusive = weak or mixed curves; inactive = no such curve, though single readings can be large; an effect the other way counts as inactive or inconclusive.

Peroxisome proliferator-activated receptor gamma (Homo sapiens), sequence (P37231 whole entry, looked up): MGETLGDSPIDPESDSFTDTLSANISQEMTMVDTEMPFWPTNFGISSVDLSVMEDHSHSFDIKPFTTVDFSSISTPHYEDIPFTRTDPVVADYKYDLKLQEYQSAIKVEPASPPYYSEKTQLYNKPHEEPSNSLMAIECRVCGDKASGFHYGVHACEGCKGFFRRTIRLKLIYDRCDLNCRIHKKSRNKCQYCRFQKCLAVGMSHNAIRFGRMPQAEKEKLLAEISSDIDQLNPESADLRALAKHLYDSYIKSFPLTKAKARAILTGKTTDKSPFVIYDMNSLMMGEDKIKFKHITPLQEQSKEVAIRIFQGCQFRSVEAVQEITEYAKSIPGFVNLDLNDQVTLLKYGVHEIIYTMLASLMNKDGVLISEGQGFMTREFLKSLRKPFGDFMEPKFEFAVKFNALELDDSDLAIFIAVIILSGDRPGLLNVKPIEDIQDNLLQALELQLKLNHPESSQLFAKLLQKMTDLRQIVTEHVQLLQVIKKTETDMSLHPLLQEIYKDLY
Aryl hydrocarbon receptor (Homo sapiens), sequence (P35869 whole entry, looked up): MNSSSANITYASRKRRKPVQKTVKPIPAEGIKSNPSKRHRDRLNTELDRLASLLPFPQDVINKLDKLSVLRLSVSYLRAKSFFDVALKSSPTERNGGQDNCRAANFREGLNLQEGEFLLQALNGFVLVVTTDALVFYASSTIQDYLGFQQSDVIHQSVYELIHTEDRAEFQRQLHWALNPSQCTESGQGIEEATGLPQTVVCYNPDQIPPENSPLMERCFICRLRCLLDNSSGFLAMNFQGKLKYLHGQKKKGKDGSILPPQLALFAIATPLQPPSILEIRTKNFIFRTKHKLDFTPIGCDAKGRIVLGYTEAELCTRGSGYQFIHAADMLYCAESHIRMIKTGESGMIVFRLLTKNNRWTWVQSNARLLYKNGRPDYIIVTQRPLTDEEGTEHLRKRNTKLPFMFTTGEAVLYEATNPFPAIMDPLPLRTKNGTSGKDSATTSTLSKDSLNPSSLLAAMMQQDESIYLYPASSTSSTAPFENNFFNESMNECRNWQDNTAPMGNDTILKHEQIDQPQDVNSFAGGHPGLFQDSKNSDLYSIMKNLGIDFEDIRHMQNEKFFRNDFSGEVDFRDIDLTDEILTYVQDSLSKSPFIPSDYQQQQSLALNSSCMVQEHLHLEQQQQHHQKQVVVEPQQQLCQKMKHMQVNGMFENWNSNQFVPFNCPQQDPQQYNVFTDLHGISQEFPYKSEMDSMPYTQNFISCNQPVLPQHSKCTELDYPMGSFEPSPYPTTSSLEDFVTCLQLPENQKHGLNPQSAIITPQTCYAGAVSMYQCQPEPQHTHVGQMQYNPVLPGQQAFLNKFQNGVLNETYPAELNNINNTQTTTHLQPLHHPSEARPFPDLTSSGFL

For `CCCCCC[C@@H](O)C/C=C\CCCCCCCC(=O)OCC(O)CO` (some centres not stated), the Potency result in [1], in assay [2], in [4], in assay [5], in [6] and in assay [7] was “inactive” in each case. Further, the Potency result (in assay [8]; with Aromatase (Homo sapiens); in assay [9]; in [10]; in [11]; in [12]) was “inactive” throughout. Moreover, the Potency entry in [13], in assay [14], in assay [15], in assay [16] and in [17] was “inactive” throughout. In addition, the result in assay [3] was inactive.

In the case of `CN1C(=O)N(c2ccccc2Br)Cc2cnc(Nc3ccc4c(c3)OCC(CO)O4)nc21` (configuration not stated), the Potency in assay [1] was 54.5 µM (active); in assay [2] it was 27.3 µM (active); in [18], 2.75 µM [cytotoxic] (active); in [14], 49 µM (active). In addition, in assay [3], the call was inactive. For the same molecule, the Potency result in [17] was “inactive”.

On to `O=C1NC(=O)c2cc([N+](=O)[O-])ccc21`, for which the Potency result in assay [1], in assay [2], in assay [4], in [5], in assay [6] and in [8] was “inactive” in each case. Moreover, the Potency result (in the assay with Aromatase (Homo sapiens); in assay [10]; in [11]; in assay [12]; in assay [14]; in [16]) was “inactive” in each case. The Potency entry in [17] and in [19] was “inactive” throughout. For the same molecule, the outcome in assay [3] was inactive.

For `C=C(C)CCCC(C)CCO` (configuration not stated), the Potency entry in [1], in [2], in [4], in assay [5], in assay [6] and in assay [7] was “inactive” in each case. Further, the Potency result (in assay [8]; with Aromatase (Homo sapiens); in [9]; in assay [10]; in assay [11]; in assay [12]) was “inactive” in each case. The Potency result in assay [14], in [17] and in assay [19] was “inactive” each time. Besides, the outcome in [3] was inactive.

Regarding `CCC1(CO)COCOC1`, the Potency result in assay [1], in assay [2], in [18], in assay [5], in assay [6] and in assay [7] was “inactive” in each case. Further, the Potency result (in assay [8]; with Aromatase (Homo sapiens); in assay [9]; in [10]; in assay [11]; in assay [14]) was “inactive” each time. The Potency entry in assay [16] and in assay [17] was “inactive” each time. The result in assay [3] was inactive.

Take `O=C(OC(=O)c1ccccc1)c1ccccc1`: the Potency entry in assay [1], in assay [2], in [4], in assay [5], in assay [6] and in assay [7] was “inactive” each time. In addition, the Potency result (in [8]; with Aromatase (Homo sapiens); in assay [9]; in assay [10]; in assay [11]; in assay [12]) was “inactive” throughout. Besides, the Potency result in assay [13], in assay [14], in assay [15], in [16], in assay [17] and in assay [19] was “inactive” each time. Besides, the result in [3] was inactive.

On to `Cc1cscn1`, for which the Potency result in assay [1], in [2], in assay [4], in assay [5], in [6] and in assay [7] was “inactive” each time. Besides, the Potency result (in assay [8]; in the assay with Aromatase (Homo sapiens); in assay [9]; in assay [10]; in assay [11]; in [12]) was “inactive” throughout. Besides, the Potency entry in assay [14], in [15], in assay [16], in assay [17] and in [19] was “inactive” in each case. The outcome in [3] was inactive.

Regarding `CCCC(=O)C(=O)O`, the Potency entry in assay [1], in assay [2], in assay [4], in assay [5], in [6] and in assay [7] was “inactive” throughout. Moreover, the Potency result (in assay [8]; in the assay with Aromatase (Homo sapiens); in assay [10]; in [11]; in [14]; in [16]) was “inactive” in each case. Moreover, the Potency entry in assay [17] and in assay [19] was “inactive” each time. The result in [3] was inactive.
